Test results from the supplement of paper PMC6089552.
Among all 3,200 compounds or so, about 300 (9.4%) showed activity. Only a selection was taken, and actives are over-represented in it overall.

System: A673/TR/shEF
Assay: cell viability (LOESS-normalised, relative to median of negative controls) (log2 ratio); higher = more viable cells (less compound effect), active = hit call of the paper (over 3 MAD below the median)
Settings: treatment time: 72 h
Method in brief: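 For three days, A673/TR/shEF Ewing sarcoma cells in 384-well plates (1,500 per well) were treated with library compounds at two or more concentrations or with DMSO controls, after doxycycline had been added or withheld 24 h beforehand to induce EWS-FLI1 shRNA knockdown. Viability was read by CellTiter-Glo luminescence on an Envision reader. The data were LOESS-corrected per plate, divided by the median of negative controls and log2-transformed.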

[1] = 0.25 µM, library screen: screen2, EWS-FLI1 expression: high (no doxycycline)
[2] = 0.25 µM, library screen: screen2, EWS-FLI1 expression: low (doxycycline-induced shRNA knockdown)
[3] = 2.5 µM, library screen: screen2, EWS-FLI1 expression: high (no doxycycline)
[4] = 2.5 µM, library screen: screen2, EWS-FLI1 expression: low (doxycycline-induced shRNA knockdown)
[5] = 0.25 µM, library screen: screen1, EWS-FLI1 expression: high (no doxycycline)
[6] = 0.25 µM, library screen: screen1, EWS-FLI1 expression: low (doxycycline-induced shRNA knockdown)
[7] = 2.5 µM, library screen: screen1, EWS-FLI1 expression: high (no doxycycline)
[8] = 2.5 µM, library screen: screen1, EWS-FLI1 expression: low (doxycycline-induced shRNA knockdown)
[9] = 0.103 µM, library screen: screen3, EWS-FLI1 expression: high (no doxycycline)
[10] = 0.103 µM, library screen: screen3, EWS-FLI1 expression: low (doxycycline-induced shRNA knockdown)
[11] = 0.308 µM, library screen: screen3, EWS-FLI1 expression: high (no doxycycline)
[12] = 0.308 µM, library screen: screen3, EWS-FLI1 expression: low (doxycycline-induced shRNA knockdown)
[13] = 0.926 µM, library screen: screen3, EWS-FLI1 expression: high (no doxycycline)
[14] = 0.926 µM, library screen: screen3, EWS-FLI1 expression: low (doxycycline-induced shRNA knockdown)
[15] = 2.8 µM, library screen: screen3, EWS-FLI1 expression: high (no doxycycline)
[16] = 2.8 µM, library screen: screen3, EWS-FLI1 expression: low (doxycycline-induced shRNA knockdown)
[17] = 8.3 µM, library screen: screen3, EWS-FLI1 expression: high (no doxycycline)
[18] = 8.3 µM, library screen: screen3, EWS-FLI1 expression: low (doxycycline-induced shRNA knockdown)
[19] = 25 µM, library screen: screen3, EWS-FLI1 expression: high (no doxycycline)
[20] = 25 µM, library screen: screen3, EWS-FLI1 expression: low (doxycycline-induced shRNA knockdown)

Measured: cell viability (log2)

CCCCCCCCCCCCCCC[C@@H](O)[C@H](CO)NC(C)=O
inactive: [1] 0.176 | [2] 0.139 | [3] 0.0603 | [4] 0.124

NC(=S)c1ccc[n+]([C@@H]2O[C@H](COP(=O)(O)OP(=O)(O)OC[C@H]3O[C@@H](n4cnc5c(N)ncnc54)[C@H](OP(=O)(O)O)[C@@H]3O)[C@@H](O)[C@H]2[O-])c1
inactive: [1] 0.209 | [2] 0.145 | [3] 0.254 | [4] 0.143

Clc1ccc(CN2CCN(Cc3c[nH]c4ccccc34)CC2)cc1
inactive: [5] 0.142 | [6] 0.175 | [7] 0.152 | [8] 0.116

COc1ccc2c(c1)OCC(=Cc1ccc(OC)c(O)c1)C2=O
inactive: [5] 0.111 | [6] 0.0739 | [7] 0.125 | [8] 0.0254

CCOC(=O)C1=C(C)NC2=C(C(=O)CC(C)(C)C2)C1c1coc2ccccc2c1=O (stereo not drawn)
inactive: [5] 0.113 | [6] 0.123 | [7] 0.0647 | [8] 0.0912

COc1ccc(CNS(=O)(=O)c2ccc(NC(C)=O)cc2)cc1
inactive: [5] 0.136 | [6] 0.114 | [7] 0.073 | [8] 0.0317

CC(=O)O[C@@H]1CC2C(C)(C)CCC[C@]2(C)C2CC[C@]3(C)C(=CC(=O)O[C@H]3c3ccoc3)[C@@]21C (stereo partly drawn)
inactive: [5] 0.0969 | [6] 0.0706 | [7] 0.0583 | [8] 0.123

CC1=C(C(=O)OC2CCCC2)C(c2coc3ccccc3c2=O)C2=C(CCCC2=O)N1 (stereo not drawn)
inactive: [5] 0.0306 | [6] 0.112 | [7] 0.0744 | [8] 0.0338

Cc1cc(=O)c2c(o1)-c1c(cc(O)c(O)c1C(=O)O)OC2
inactive: [5] 0.0145 | [6] 0.0255 | [7] 0.0451 | [8] 0.0692

N[C@@H](CCC(=O)O)C(=O)O
inactive: [1] 0.193 | [2] 0.073 | [3] 0.108 | [4] 0.15

N[C@H](CO)C(=O)O
inactive: [1] 0.128 | [2] 0.103 | [3] 0.162 | [4] 0.112

N[C@@H](CC(=O)O)C(=O)O
active: [1] -0.146
inactive: [2] 0.087 | [3] 0.0127 | [4] 0.00419

CNc1ccccc1C(=O)N1CCc2c([nH]c3ccccc23)C1=O
inactive: [5] 0.0191 | [6] -0.0744 | [7] 0.0945 | [8] 0.0188

COC1[C@H](O)[C@@H](O)C(O)[C@H](O)[C@H]1O (stereo partly drawn)
inactive: [5] 0.0827 | [6] 0.0562 | [7] 0.177 | [8] 0.115

CC(=O)O[C@H]1CC[C@]2(C)[C@H]3C(=O)C=C4[C@@H]5C[C@@](C)(C(=O)O)CC[C@]5(C)CC[C@@]4(C)[C@]3(C)CC[C@H]2C1(C)C
inactive: [5] 0.0602 | [6] 0.011 | [7] 0.129 | [8] 0.0507

CO[C@@H](C(=O)N1Cc2[nH]nc(NC(=O)c3ccc(N4CCN(C)CC4)cc3)c2C1)c1ccccc1
active: [9] -0.25 | [11] -0.418 | [13] -0.596 | [14] -0.134 | [15] -0.679 | [16] -0.355 | [17] -0.794 | [18] -0.46 | [19] -1.13 | [20] -1.21
inactive: [10] 0.0472 | [12] -0.0579

O=C(Nc1cc(C(=O)Nc2ccc(S(=O)(=O)O)c(S(=O)(=O)O)c2)cc(C(=O)Nc2ccc(S(=O)(=O)O)c(S(=O)(=O)O)c2)c1)Nc1cc(C(=O)Nc2ccc(S(=O)(=O)O)c(S(=O)(=O)O)c2)cc(C(=O)Nc2ccc(S(=O)(=O)O)c(S(=O)(=O)O)c2)c1
inactive: [1] 0.215 | [2] 0.101 | [3] 0.0469 | [4] 0.125

Cc1ccc(C(=O)Nc2ccc(S(=O)(=O)O)c3cc(S(=O)(=O)O)cc(S(=O)(=O)O)c23)cc1NC(=O)c1cccc(NC(=O)Nc2cccc(C(=O)Nc3cc(C(=O)Nc4ccc(S(=O)(=O)O)c5cc(S(=O)(=O)O)cc(S(=O)(=O)O)c45)ccc3C)c2)c1
active: [1] -2.98 | [2] -2.91 | [3] -3.46 | [4] -3.2
inactive: [5] 0.152 | [6] 0.0138 | [7] 0.0749 | [8] 0.0704

O=C(Nc1cccc(C(=O)Nc2ccc(S(=O)(=O)O)c3cc(S(=O)(=O)O)cc(S(=O)(=O)O)c23)c1)Nc1cccc(C(=O)Nc2ccc(S(=O)(=O)O)c3cc(S(=O)(=O)O)cc(S(=O)(=O)O)c23)c1
inactive: [1] 0.11 | [2] 0.117 | [3] 0.167 | [4] 0.0855

OCCN(C(=S)Nc1ccc2nccnc2c1)c1ccccc1
inactive: [5] 0.0686 | [6] 0.0667 | [7] 0.0818 | [8] 0.102

CC12CCC3c4ccc(OC(=O)c5ccccc5)cc4CCC3C1CCC2=O (stereo not drawn)
inactive: [5] -0.000312 | [6] 0.0356 | [7] 0.0819 | [8] 0.000425

Cc1cc(OC(=O)c2c(C)cc(O)cc2O)cc(O)c1C(=O)O
inactive: [5] 0.0848 | [6] -0.00358 | [7] 0.0665 | [8] 0.0394

O=C1C(CC[S+]([O-])c2ccccc2)C(=O)N(c2ccccc2)N1c1ccccc1 (stereo not drawn)
inactive: [5] 0.123 | [6] 0.158 | [7] 0.184 | [8] 0.139

CCCCC1C(=O)N(c2ccccc2)N(c2ccccc2)C1=O
inactive: [9] 0.0537 | [10] 0.0214 | [5] 0.128 | [6] 0.109 | [1] 0.0899 | [2] 0.0435 | [11] 0.172 | [12] 0.159 | [13] 0.0763 | [14] 0.0956 | [7] 0.118 | [8] 0.1 | [3] 0.084 | [4] 0.0326 | [15] 0.137 | [16] 0.112 | [17] 0.169 | [18] 0.123 | [19] 0.117 | [20] 0.141

CCCCC1C(=O)N(c2ccccc2)N(c2ccc(O)cc2)C1=O (stereo not drawn)
active: [7] -0.129
inactive: [5] 0.139 | [6] 0.0945 | [8] 0.2
